# D3 ag = qHTS of D3 Dopamine Receptor Agonist: qHTS; D(3) dopamine receptor (Homo sapiens), P35462; D3R DiscoveRx beta-arrestin cells, luminescence, 90 min; max activation, %; 410,000 compounds, 0.58% hits; AID 652048, 2013; in the data active means max activation above about 30%; further: 0% is about no effect
#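 Agonist-mode cell screen: cells plated at 1500/well and incubated overnight at 37 °C, then exposed to library compounds for 90 min at 37 °C. Detection reagent was added for 30–60 min at room temperature, and luminescence was read.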
# GLP-1R agonist = qHTS of GLP-1 Receptor Agonists; 380,000 compounds, 0.007% hits; Glucagon-like peptide 1 receptor (Homo sapiens), P43220; HEK293 GLP-1R CRE-luciferase, luminescence, 4-6 h; cells express a hypersensitive GLP-1R form; AID 624172, 2012; Potency, µM (titrated, usually from 45.6 µM), without a hit: at the top dose activation, most hits filed as activators; further: potency means the concentration at half of the fitted maximal effect; % of control where 0% means no effect
# Target sequence (P43220 whole entry, looked up): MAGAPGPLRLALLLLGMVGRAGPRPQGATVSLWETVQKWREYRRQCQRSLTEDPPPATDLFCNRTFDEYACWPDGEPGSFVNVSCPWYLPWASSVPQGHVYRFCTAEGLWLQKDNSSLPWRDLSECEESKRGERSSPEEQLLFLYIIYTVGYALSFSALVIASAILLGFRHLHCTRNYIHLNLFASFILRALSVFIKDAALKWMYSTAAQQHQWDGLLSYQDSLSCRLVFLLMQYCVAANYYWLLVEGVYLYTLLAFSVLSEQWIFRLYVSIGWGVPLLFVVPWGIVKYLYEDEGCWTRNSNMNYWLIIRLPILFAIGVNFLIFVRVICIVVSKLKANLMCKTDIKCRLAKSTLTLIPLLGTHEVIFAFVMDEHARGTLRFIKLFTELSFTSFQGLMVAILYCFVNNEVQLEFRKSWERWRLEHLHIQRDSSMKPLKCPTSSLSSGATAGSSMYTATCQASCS
# DRD3 antagonist = qHTS of D3 Dopamine Receptor Antagonist: qHTS; D(3) dopamine receptor (Homo sapiens), P35462; D3R cells, DiscoveRx beta-arrestin luminescence, antagonist mode; active compounds read low; max response, negative = inhibition, %; 360,000 compounds, 2.5% hits; AID 652054, 2013; in the data active means max response below about -50%; inconclusive means no clear call, values can overlap the other calls; further: on the % scale 0 is the no-effect control and ±100 the full control effect
#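 Cells plated overnight at 1500 cells/well, then exposed to library compounds with dopamine controls for 90 minutes at 37 degrees C. DiscoveRx reagent added for 30–60 minutes at room temperature; luminescence read, quantitative HTS format.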
# GLP1R inv ag = qHTS of GLP-1 Receptor Inverse Agonists (Inhibition Mode); Glucagon-like peptide 1 receptor (Homo sapiens), P43220; HEK293 GLP-1R CRE-luciferase, luminescence, 24 h; GLP-1R form is constitutively active; Potency, µM (titrated, usually from 38.3 µM), without a hit: top-dose activity change, negative = inhibition, actives largely listed as inhibitors; 410,000 compounds, 1.6% hits; AID 624417, 2012; further: potency means the concentration at half of the fitted maximal effect; on the % scale 0 is the no-effect control and ±100 the full control effect; nearly all actives have a fitted effect of over 55% in size
#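 Constitutively active GLP-1R drives a cAMP-responsive luciferase in stably transfected HEK293 cells; test compounds are added after overnight (12 h) attachment and left 24 hr, and signal loss in luminescence marks inhibition.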
# * marks the source's active call; other numbers are inactive results; u = inconclusive; x = no result given. Sampled rows, rich in hits. Any-hit rate of the full collection: about 4.3%. Unless noted, the call rests on the fitted dose curve; in most records, active means well fitted curve in the direction sought with a large enough effect; inconclusive means small, poorly fitted or top-dose-only effect, or another doubt; inactive means no such curve, though single readings can be large; an effect the other way counts as inactive or inconclusive.
SMILES,D3 ag,GLP-1R agonist,DRD3 antagonist,GLP1R inv ag
CCOC(=O)c1sc2nc(C)nc(NCc3ccc(F)cc3)c2c1C,-5,13%,36,7.1µM*
CCCCCCCN1C2=NCCCN2c2ccccc21,-8,5%,-15,10µM*
CN1C(C(=O)Nc2ccccn2)C(=O)c2sc(Cl)cc2S1(=O)=O (stereo not given),7,u,x,x
O=C(NCc1ccccc1C(F)(F)F)c1cccc2c1C(=O)c1ccc(N3CCOCC3)cc1S2(=O)=O,38*,-7%,73,27%
COc1cc(Oc2nc(C(F)(F)F)nc3ccccc23)ccc1C=O,3,10%,20,-2%
COc1ccc(-c2cc(-c3ccccc3)nc(N3CCCC3)n2)cc1OC,41*,5%,49,20%
CCOC(=O)[C@@H]1[C@H]2COc3cc(OC)ccc3[C@@H]2N2C(=O)N(c3ccc(C(F)(F)F)cc3)C(=O)[C@]12C,46*,-2%,5,3%
CCOc1ccc(-c2cc(C(=O)N3CCN(c4cccc(C)c4)C(C)C3)c3ccccc3n2)cc1 (stereo not given),-2,x,x,5µM*
C=CCN1CCc2c(cc(O)c(O)c2Cl)C(c2ccccc2)C1 (stereo not given),97*,1%,0,-16%
Cc1ccc(-c2nc(S(=O)(=O)c3ccc(C)cc3)c(N3CCCCC3)o2)cc1,-10,x,x,-6%
CCOC(=O)COc1ccc([N+](=O)[O-])cc1-c1ccnc2cc(-c3ccc(Cl)cc3)nn12,3,-2%,x,0%
CCS(=O)(=O)N1CC(=O)N(c2ccc(C)c(C)c2)C(C)(C(=O)NC2CCCCC2)C1 (stereo not given),-3,x,x,6%
CN1CCN(c2nc(Nc3cccc(C(F)(F)F)c3)nc(N3CCOCC3)n2)CC1,-30,11%,-98*,-20%
Cc1ccc(-c2nsc(NC(=O)c3oc4cc(C)c(Cl)cc4c3C)n2)cc1,9,x,x,10%
O=C(NCCc1ccccc1)C1CCN(S(=O)(=O)N2CCCCC2)CC1,-1,5%,-15,-28%
Oc1ccc(Cn2ccnc2)c2cccnc12,-3,32%,u,55%
O=C(c1ccccc1)N1CCN(Cc2ccccc2Br)CC1,0,4%,-62*,u
Cc1cccn2c(=O)c(C=NCc3ccccc3)c(NCCO)nc12,-6,11%,-72*,48%
CC(C)Cc1nn2c(=O)cc(COC(=O)c3ccc4c(c3)OCO4)nc2s1,-11,x,x,10%
CC[C@H](C)[C@H](NC(=O)[C@H](Cc1ccccc1)NC(=O)[C@H](C)NC(=O)[C@H](CC(=O)O)NC(=O)[C@H](CCCCN)NC(=O)[C@H](CO)NC(=O)[C@@H]1CCCN1C(=O)[C@@H]1CCC(=O)N1)C(=O)NCC(=O)N[C@@H](CC(C)C)C(=O)N[C@@H](CCSC)C(N)=O,11,x,x,x
COc1ccc(CNC(=O)C(=O)NCC(c2cccs2)S(=O)(=O)c2cccs2)cc1 (stereo not given),4,x,x,18%
O=C(NCCN1CCC(n2c(=O)[nH]c3ccccc32)CC1)c1ccc(Cl)cc1Cl,-15,0%,-92*,u
O=C(COc1ccc(/C=N/NC(=O)c2ccccc2O)cc1)Nc1ccc([N+](=O)[O-])cc1,41*,-10%,10,5%
CCCOc1ccc(-c2nc(N3CCCCC3)c3ccccc3n2)cc1,-9,x,x,1%
CC(C)(C)C(=O)Nc1ccc2nc(SCC(=O)N3CCCC3)sc2c1,1,x,x,10%
SMILES,D3 ag,GLP-1R agonist,DRD3 antagonist,GLP1R inv ag
COc1cc(C2C(C#N)=C(N)N(Nc3ccccc3)C3=C2C(=O)CC(C)(C)C3)ccc1OCc1cccc(F)c1 (stereo not given),-6,-13%,2,5.6µM*
Cc1ccc2nc(-c3cccc(-c4cccc(Cl)c4)c3)c(NCc3ccccc3)n2c1,5,-14%,8,11µM*
COC(=O)c1[nH]c2ccc(C)cc2c1NC(=O)CN1CCc2cc(OC)c(OC)cc2C1,-9,1%,7,u
CCCCCn1c(CN2CCN(C)CC2)nc2c1c(=O)n(C)c(=O)n2C,-5,-6%,-6,-6%
Cc1ccc(OCc2cc(=O)n3c4c(sc3n2)CCCC4)c(C)c1,0,1%,x,3%
O=C(Nc1ccc(N2CCN(C(=O)c3ccccc3)CC2)cc1)c1ccc([N+](=O)[O-])o1,-16,-9%,-56*,21%
Cc1cccc(C(=O)NNC(=O)c2c(O)c3ccccc3n(C)c2=O)c1,30*,1%,58,12%
O=C(c1cnc2sccn2c1=O)N1CCN(c2ccccc2Cl)CC1,6,5%,-7,20%
CSc1nc(N)nc2c1ncn2CC(=O)NCc1ccccc1,8,2%,32,9%
CC(C)Cc1ccc(C(C)C(=O)Nc2ccc(O)cc2)cc1 (stereo not given),3,10%,-3,u
O=C1c2ccccc2NC(c2ccc(Cl)cc2Cl)N1Cc1ccccc1 (stereo not given),3,-15%,-53*,7.1µM*
O=S1(=O)CCN(c2ccccc2CC(c2c[nH]c3ccccc23)c2c[nH]c3ccccc23)CC1,-8,-5%,-11,u
CCOC(=O)N1CCN(c2cc(NCCC(=O)O)c3c4c(onc24)-c2ccccc2C3=O)CC1,-7,4%,-77*,6%
COc1ccc(-c2nc3scc(CCNS(=O)(=O)c4ccc(C)cc4)n3n2)cc1,12,x,x,-64%
Cc1ccc(C(=O)O)cc1N=Cc1cc(Br)cc(Br)c1O,-24,-2%,-120*,u
Cn1nnnc1Sc1ncnc2scc(-c3ccc(Br)cc3)c12,x,-13%,x,x
CC(=O)Oc1c(Cl)cc(N(C(C)=O)S(=O)(=O)c2ccccc2)c2ccccc12,-10,-1%,-21,-19%
CCN(CC)CCNC(=O)c1ccc(Cl)c(S(=O)(=O)Nc2ccc(Cl)cc2)c1,-18,10%,-56*,u
CCCN(CCC)CCNC(=O)c1cc2c(-c3ccc(Cl)cc3)nn(C)c2s1,-10,10%,u,u
Cc1cc(C)cc(NC(=O)C(=O)NCC(c2ccc3c(c2)OCO3)N2CCOCC2)c1 (stereo not given),-15,x,x,9%
Cc1ccc(O)c(-c2n[nH]c3c2C(c2ccccc2F)N(Cc2ccco2)C3=O)c1 (stereo not given),9,x,x,-22%
COCCOC(=O)C1=C(C)NC(=O)N(C(C)=O)C1c1ccc(Cl)cc1 (stereo not given),-7,-6%,-102*,-3%
COc1ccc(-c2csc3ncnc(Oc4cccc5ccc(C)nc45)c23)cc1,6,-2%,9,10µM*
O=C(NCc1ccc(F)cc1)C(c1ccccc1)N(C(=O)c1csnn1)c1ccccc1 (stereo not given),17,9%,13,-14%
O=C(Cn1ccn(-c2ccc(F)c(F)c2)c(=O)c1=O)NCc1ccccc1,-15,x,x,-8%
O=C(CN1CCN(S(=O)(=O)N2CCCCC2)CC1)Nc1ccc(Br)cc1,4,14%,2,u
Cc1c(C(c2cccc([N+](=O)[O-])c2O)c2c(C)n(C)n(-c3ccccc3)c2=O)c(=O)n(-c2ccccc2)n1C,-8,-3%,-23,-1%
COc1ccc(C(=O)NC(=S)Nc2cccc(S(=O)(=O)N3CCOCC3)c2)cc1,-3,11%,-7,u
CC(=O)Oc1ccc(Cl)cc1/C=C/c1ccc2ccccc2n1,-9,11%,21,-19%

# Bioassay records from PubChem BioAssay.
